Composite z-score and z-score data for six compounds are collected here from PubChem BioAssay.

For assay [1], the system named is Plasmodium falciparum Sir2 (PF13_0152, Sir2A). The experiment in a line: pfSir2 binders on small-molecule microarrays, primary screen, biochemical, small-molecule microarray, 635 nm fluorescence (AID 1098).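 Further: score merges spot fluorescence intensity with its signal-to-noise ratio.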 The note with it: small-molecule microarray binding, fluorescence 635 nm; higher = more signal.
Assay [2] can be described thus: small-molecule microarray binders of probe aDKK1, primary screen, biochemical, biotinylated probe, 635/667 nm fluorescence (AID 1099).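 Further: score merges 667nm spot fluorescence with signal to noise across triplicate slides.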 The note with it: higher = more signal.
Assay [3] in a line: small-molecule microarray binders of probe aCHRDL2, primary screen, biochemical, biotinylated probe, 635/667 nm fluorescence (AID 1100). The note with it: higher = more signal.
The nature of assay [4]: splicing luciferase reporter signal modulators, primary screen, spliceosome inhibition project, cell-based, HEK293, splice +/- reporter (AID 1101).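 Further: HEK293 cells carrying a splicing-competent luciferase reporter gene; test concentration not given here.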 The note with it: luminescence, 24 h, higher = more signal, called active from +8 up or from −8 down. In general terms: A reporter such as luciferase makes a cellular process visible.
Assay [5] addresses Fibroblast growth factor 10 (Homo sapiens) (UniProt O15520). The experiment in a line: FGF10 binders on small-molecule microarrays, primary screen, biochemical, small-molecule microarray, 635 nm fluorescence (AID 1102). The note with it: FGF10 binding, fluorescence 635 nm, higher = more signal.
The test system of assay [6] is glycogen synthase kinase-3 (GSK3A per assay name; protocol says GSK3B). The experiment in a line: GSK3 binders on small-molecule microarrays, primary screen, biochemical, small-molecule microarray, 635 nm fluorescence, GSK3A (AID 1103). Further: the record names both GSK3A and GSK3B. The note with it: small-molecule microarray binding, fluorescence 635 nm; higher = more signal.
The target of assay [7] is Epidermal growth factor receptor (Homo sapiens) (UniProt P00533). The experiment in a line: EGFR binders on small-molecule microarrays, primary screen, biochemical, small-molecule microarray, 635 nm fluorescence (AID 1104).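 Further: score merges 667 nm emission intensity with spot signal to noise over triplicate slides.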 The note with it: EGFR binding, higher = more signal.
Assay [8] concerns the target Follistatin-related protein 3 (Homo sapiens) (UniProt O95633). In words: FSTL3 binders on small-molecule microarrays, primary screen, biochemical, small-molecule microarray, 635 nm fluorescence (AID 1105).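 Further: score merges emission near 667 nm and signal to noise per printed spot across three slides.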 The note with it: FSTL3 binding, higher = more signal.
Assay [9] deals with Dickkopf-related protein 1 (Homo sapiens) (UniProt O94907). The experiment in a line: DKK1 binders on small-molecule microarrays, primary screen, biochemical, small-molecule microarray, 635 nm fluorescence scan (AID 1106).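 Further: score merges emission near 667 nm with signal to noise over three replicate slides.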 The note with it: DKK1 binding, higher = more signal.
In assay [10] the test system is Inhibin beta A chain (activin A). In words: INHBA (activin A) binders on microarrays, primary screen, biochemical, small-molecule microarray, 635 nm fluorescence scan (AID 1107).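 Further: mouse activin A protein probed at 4.33 µg/mL on printed slides; score merges bound-protein fluorescence near 667 nm with spot signal-to-noise.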 The note with it: small-molecule microarray binding, higher = more signal.
In assay [11] the test system is Human papillomavirus type 1a protein E7 (residues 44-93). In words: HPV1a E7 fragment binders on microarrays, primary screen, biochemical, small-molecule microarray, residues 44-93, 635 nm fluorescence (AID 1108).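 Further: E7 fragment applied at 1 µg/mL in TBST for 1 h at 4 C; score combines spot fluorescence with its signal to noise ratio.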 The note with it: small-molecule microarray binding, fluorescence 635 nm; higher = more signal.
The nature of assay [12]: modulators of HCV replicon luciferase signal, primary screen, HCV replication inhibitor project, Huh7 cells, luciferase reporter (AID 1109).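 Further: huh7 hepatoma cells harbouring a luciferase neomycin HCV replicon reporter; luciferase luminescence as measure of HCV replicon replication; test concentration not given here.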 The note with it: 48 h, higher = more signal. A general note: Replicon systems follow genome replication, usually without infectious particles.
Assay [13] has as its target Left-right determination factor 2 (Homo sapiens) (UniProt O00292). In words: LEFTY2 binders on small-molecule microarrays, primary screen, biochemical, small-molecule microarray, 635 nm fluorescence scan (AID 1110). The note with it: LEFTY2 binding, higher = more signal.
Assay [14] has as its target Calmodulin-1 (Homo sapiens) (UniProt P0DP23). The experiment in a line: CALM1 binders on microarrays, EGTA buffer, profiling panel, biochemical, small-molecule microarray, Cy5-labelled CALM1 (AID 1111).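 Further: labelled calmodulin applied in Tris saline Tween buffer holding calcium plus EGTA and DTT.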 The note with it: Cy5-CALM1 binding fluorescence, higher = more signal.
The target is the same in assay [15]. The experiment in a line: calcium-bound CALM1 binders on microarrays, profiling panel, artefact control for SMM control-protein annotation, biochemical, small-molecule microarray, Cy5-labelled CALM1, plus calcium (AID 1112).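 Further: score merges spot fluorescence with signal to noise from triplicate slides.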 The note with it: Cy5-CALM1 binding fluorescence, higher = more signal.
Assay [16] is described as follows: small-molecule microarray binders of probe aWnt5a, primary screen, biochemical, biotinylated probe, 635/667 nm fluorescence (AID 1113).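 Further: score merges 667 nm fluorescence intensity with signal-to-noise per printed feature.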 The note with it: higher = more signal.
Assay [17] in a line: small-molecule microarray binders of probe aShh, primary screen, biochemical, biotinylated probe, 635/667 nm fluorescence (AID 1114).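 Further: probe is biotin-labelled aShh protein from a stem cell growth factor screen; measures binding of labelled protein to compounds printed on the slide; score merges feature fluorescence at 667 nm with signal-to-noise.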 The note with it: higher = more signal.
Assay [18] in a line: small-molecule microarray binders of probe aNog, primary screen, biochemical, biotinylated probe, 635/667 nm fluorescence (AID 1115).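 Further: probe is biotinylated aNog protein used at 0.15 µg/mL for 1 h at 4 C; z-score combines 667 nm fluorescence of each spot with its signal to noise.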 The note with it: higher = more signal.
Assay [19] addresses Torsin-1A-interacting protein 1 (Homo sapiens) (UniProt Q5JTV8). In words: LAP1 binders from COS7 cell lysate, primary screen, small-molecule microarray, 635/667 nm fluorescence (AID 1116). The note with it: COS7-hLAP1 lysate binding, 635 nm fluorescence, higher = more signal.
For assay [20], the target named is Alpha-bungarotoxin (Bungarus multicinctus) (UniProt P60615). In words: alpha-bungarotoxin binders on microarray, profiling panel, artefact control for SMM control protein annotation, biochemical, small-molecule microarray, Alexa647 label, 635/667 nm fluorescence (AID 1117). The note with it: alpha-BTX-A647 binding fluorescence, higher = more signal.

The source made the active and inactive calls.

Chain of Epidermal growth factor receptor (Homo sapiens) (P00533 whole entry, looked up): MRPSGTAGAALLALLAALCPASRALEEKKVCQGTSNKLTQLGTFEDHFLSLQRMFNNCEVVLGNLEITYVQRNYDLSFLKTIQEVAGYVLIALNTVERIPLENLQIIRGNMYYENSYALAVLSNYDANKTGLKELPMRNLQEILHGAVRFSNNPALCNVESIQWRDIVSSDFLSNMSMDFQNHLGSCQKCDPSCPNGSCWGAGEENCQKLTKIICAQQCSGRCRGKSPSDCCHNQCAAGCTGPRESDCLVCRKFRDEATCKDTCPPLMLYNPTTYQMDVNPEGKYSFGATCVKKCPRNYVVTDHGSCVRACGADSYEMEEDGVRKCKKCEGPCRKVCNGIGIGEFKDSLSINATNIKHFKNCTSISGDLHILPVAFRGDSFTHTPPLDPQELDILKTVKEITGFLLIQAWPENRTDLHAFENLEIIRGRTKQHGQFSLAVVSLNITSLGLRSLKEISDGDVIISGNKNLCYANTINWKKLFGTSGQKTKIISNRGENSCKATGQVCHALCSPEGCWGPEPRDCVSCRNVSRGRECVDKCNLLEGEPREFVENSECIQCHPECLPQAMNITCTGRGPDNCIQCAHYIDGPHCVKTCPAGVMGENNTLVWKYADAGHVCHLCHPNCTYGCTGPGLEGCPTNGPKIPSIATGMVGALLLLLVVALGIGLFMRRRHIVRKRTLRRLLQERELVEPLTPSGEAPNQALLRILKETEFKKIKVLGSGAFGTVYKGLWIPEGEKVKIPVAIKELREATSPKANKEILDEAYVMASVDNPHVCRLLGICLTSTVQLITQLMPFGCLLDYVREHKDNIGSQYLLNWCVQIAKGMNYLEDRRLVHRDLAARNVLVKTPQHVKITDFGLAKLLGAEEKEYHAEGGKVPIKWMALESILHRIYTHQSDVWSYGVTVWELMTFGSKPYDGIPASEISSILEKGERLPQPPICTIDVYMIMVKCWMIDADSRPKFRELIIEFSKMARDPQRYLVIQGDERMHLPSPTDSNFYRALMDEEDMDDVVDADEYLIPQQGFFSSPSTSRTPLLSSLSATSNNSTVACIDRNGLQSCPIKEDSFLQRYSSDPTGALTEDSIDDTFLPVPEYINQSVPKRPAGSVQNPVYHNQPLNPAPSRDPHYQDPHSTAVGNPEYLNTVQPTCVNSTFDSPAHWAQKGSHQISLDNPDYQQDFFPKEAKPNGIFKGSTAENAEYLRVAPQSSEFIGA
Chain of Left-right determination factor 2 (Homo sapiens) (O00292 whole entry, looked up): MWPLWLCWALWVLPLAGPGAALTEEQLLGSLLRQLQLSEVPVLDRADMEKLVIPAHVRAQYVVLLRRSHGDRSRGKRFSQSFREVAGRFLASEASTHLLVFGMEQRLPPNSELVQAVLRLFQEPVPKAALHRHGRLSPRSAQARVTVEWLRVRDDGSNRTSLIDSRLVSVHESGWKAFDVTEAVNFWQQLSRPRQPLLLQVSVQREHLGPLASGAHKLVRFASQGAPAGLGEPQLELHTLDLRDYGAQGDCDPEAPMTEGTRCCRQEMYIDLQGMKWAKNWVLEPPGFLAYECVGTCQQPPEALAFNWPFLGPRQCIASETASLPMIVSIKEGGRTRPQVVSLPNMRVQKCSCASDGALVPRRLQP
Chain of Torsin-1A-interacting protein 1 (Homo sapiens) (Q5JTV8 whole entry, looked up): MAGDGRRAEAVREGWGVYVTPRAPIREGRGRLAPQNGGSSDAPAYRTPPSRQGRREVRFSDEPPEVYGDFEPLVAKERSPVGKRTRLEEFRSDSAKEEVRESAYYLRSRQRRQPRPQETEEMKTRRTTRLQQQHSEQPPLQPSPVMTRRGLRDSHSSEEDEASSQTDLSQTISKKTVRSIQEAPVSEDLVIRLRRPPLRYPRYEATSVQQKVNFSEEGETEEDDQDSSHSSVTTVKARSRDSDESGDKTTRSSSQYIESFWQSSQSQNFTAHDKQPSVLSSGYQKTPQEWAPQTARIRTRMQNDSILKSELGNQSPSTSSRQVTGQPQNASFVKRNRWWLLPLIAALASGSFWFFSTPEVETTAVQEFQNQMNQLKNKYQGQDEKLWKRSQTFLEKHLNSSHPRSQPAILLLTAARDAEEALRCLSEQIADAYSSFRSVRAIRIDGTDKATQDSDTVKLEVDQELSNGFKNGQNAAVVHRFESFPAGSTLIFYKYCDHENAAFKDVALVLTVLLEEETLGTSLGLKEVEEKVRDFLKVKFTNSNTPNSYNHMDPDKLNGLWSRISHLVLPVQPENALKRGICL
Chain of Fibroblast growth factor 10 (Homo sapiens) (O15520 whole entry, looked up): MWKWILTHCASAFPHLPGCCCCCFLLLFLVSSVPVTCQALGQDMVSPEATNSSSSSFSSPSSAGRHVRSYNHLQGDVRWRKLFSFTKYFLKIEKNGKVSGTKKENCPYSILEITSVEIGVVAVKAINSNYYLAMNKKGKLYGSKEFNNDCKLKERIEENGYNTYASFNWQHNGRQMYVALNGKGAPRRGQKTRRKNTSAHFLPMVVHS
Chain of Dickkopf-related protein 1 (Homo sapiens) (O94907 whole entry, looked up): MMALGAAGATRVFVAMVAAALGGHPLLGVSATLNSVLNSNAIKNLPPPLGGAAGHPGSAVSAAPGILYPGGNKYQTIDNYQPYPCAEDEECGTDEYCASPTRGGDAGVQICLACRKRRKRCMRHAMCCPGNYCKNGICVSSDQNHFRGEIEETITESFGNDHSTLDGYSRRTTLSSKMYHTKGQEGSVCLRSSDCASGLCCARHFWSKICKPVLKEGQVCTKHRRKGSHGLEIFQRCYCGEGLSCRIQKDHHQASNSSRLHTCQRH
Chain of Follistatin-related protein 3 (Homo sapiens) (O95633 whole entry, looked up): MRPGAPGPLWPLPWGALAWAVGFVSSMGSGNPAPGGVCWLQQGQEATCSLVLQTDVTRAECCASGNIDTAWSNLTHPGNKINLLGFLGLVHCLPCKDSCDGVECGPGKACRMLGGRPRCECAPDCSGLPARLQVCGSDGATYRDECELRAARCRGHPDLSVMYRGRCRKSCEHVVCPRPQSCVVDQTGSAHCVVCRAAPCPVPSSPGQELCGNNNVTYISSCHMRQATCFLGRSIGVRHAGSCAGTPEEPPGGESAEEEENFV
Chain of Alpha-bungarotoxin (Bungarus multicinctus) (P60615 whole entry, looked up): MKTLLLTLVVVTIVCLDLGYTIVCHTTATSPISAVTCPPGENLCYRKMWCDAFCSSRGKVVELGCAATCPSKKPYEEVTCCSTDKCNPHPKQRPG

Regarding `COC(=O)[C@H](C)NC(=O)CCC1CC(OC(=O)NCCc2ccc(F)cc2)CC2(CCCC(COC(=O)NCC3CCCCC3)O2)O1` (stereo not given in full), the composite z-score in [1] is 0.662; in [2], -0.262; in [3], -0.446; in assay [5] it was 0.938; in assay [6] it was 1.23; in assay [7], 0.501. Further, the composite z-score in assay [8] was 1.08; in assay [9] it was 0.678; in assay [10], 0.0532; in [11] it was 1.39; in assay [13] it was 0.573; in assay [14], 0.71. Also, the composite z-score in [15] was -0.039; in assay [16] it was -0.1; in [17], 0.0469; in assay [18] it was 0.144; in assay [19], 0.774; in [20] it was 0.382. For the same compound, the z-score was -0.863 (inactive) in assay [4] and -1.34 in [12].

For `COc1ccc2c(c1)O[C@@H](c1cccc(C(F)(F)F)c1)[C@H](O)C2=O`, the composite z-score is 0.0008 in assay [1]; -0.14 in assay [2]; -0.324 in assay [3]; 0.213 in assay [5]; 0.39 in assay [6]; 0.349 in assay [7]. The composite z-score in assay [8] stood at 0.416; in assay [9] it was 0.356; in assay [10], 0.149; in assay [11], 0.368; in assay [13], 0.428; in assay [14], 0.172. For the same compound, the composite z-score in assay [15] is -0.427; in [16], -0.172; in [17] it was -0.304; in assay [18], -0.0496; in assay [19], 0.342; in assay [20] it was 0.375. The values for the z-score in assay [4] and in [12] were -0.912 (inactive) and 1.18, respectively.

In the case of `CC(C)=CCCC(C)=CCON=C1C[C@@H](O)[C@@H](O)[C@@H]2[C@@H]3C(=O)N(Cc4ccc5c(c4)OCO5)C(=O)[C@@H]3CC[C@@H]12`, the composite z-score in [1] was 0.769; in assay [2] it was -0.268; in assay [3], -0.451; in assay [5], 1.01; in assay [6], 0.579; in assay [7], 0.696. In addition, the composite z-score worked out at 1.03 in assay [8]; 0.915 in assay [9]; 1.3 in [10]; 0.909 in [11]; 0.368 in [13]; 0.359 in [14]. Further, the composite z-score in [15] was -0.0661; in [16], 0.0388; in assay [17], -0.0396; in assay [18] it was 0.824; in assay [19], 0.999; in [20], 0.59. Also, the z-score in [4] was 0.0709 (inactive); in assay [12], 0.298.

On to `CCO[C@H](c1cc(OC)cc([N+](=O)[O-])c1OC)[C@H](C)[C@@H](OC)[C@H](C)C=CCC(=O)OC`, for which the composite z-score in assay [1] is 0.535; in assay [2], 0.481; in [3] it was -0.133; in assay [5], 0.278; in assay [6] it was 0.188; in assay [7], 0.835. Also, the composite z-score in [8] was 0.723; in assay [9], -0.359; in assay [10] it was -0.334; in assay [11], 0.488; in [13], -0.0609; in assay [14], 0.379. In addition, the composite z-score was -0.103 in assay [15]; -0.0383 in assay [16]; -0.138 in assay [17]; -0.445 in assay [18]; -0.0844 in assay [19]; 0.696 in assay [20]. In addition, the z-score in assay [4] was -0.188 (inactive); in assay [12], 0.899.

Regarding `C#CCCCON=C1C[C@@H](O)[C@@H](O)[C@@H]2[C@@H]3C(=O)N(C[C@@H]4CCCO4)C(=O)[C@@H]3CC[C@@H]12`, the composite z-score is 0.44 in assay [1]; -0.244 in [2]; -0.362 in assay [3]; 0.732 in assay [5]; 0.223 in assay [6]; 0.469 in assay [7]. Besides, the composite z-score in assay [8] was 0.67; in assay [9], 0.449; in [10], 0.397; in assay [11], 0.578; in assay [13], 0.386; in [14] it was -0.358. Moreover, the composite z-score was -0.129 in assay [15]; -0.0865 in assay [16]; -0.153 in assay [17]; 0.223 in [18]; -0.0438 in [19]; 0.506 in [20]. Further, the figures for the z-score in [4] and in [12] were -0.28 (inactive) and 0.367, respectively.

Regarding `C[C@@H](c1ccccc1)N1C(=O)[C@H]2[C@H]3[C@H](O)[C@H](O)CC(=NOC[C@@H](O)COCc4ccco4)[C@H]3CC[C@H]2C1=O`, the composite z-score in [1] is 0.975; in assay [2], -0.427; in assay [3], -1.27; in assay [5], -0.185; in [6], 1.21; in assay [7], 1.07. The composite z-score was 1.14 in [8]; 1.59 in [9]; 0.574 in assay [10]; -0.788 in assay [11]; 0.858 in assay [13]; -0.858 in assay [14]. Besides, the composite z-score is -1.65 in [15]; -0.196 in [16]; 0.0952 in assay [17]; -0.285 in [18]; -0.175 in assay [19]; -0.0662 in assay [20]. The z-score in assay [4] is 0.319 (inactive); in assay [12] it was -0.978.
